Screens (PubChem BioAssay)
Hits are enriched below; roughly 15% of the tested compounds scored in any of these assays.
ELG1 repair inh: inhibitors of ELG1-dependent DNA repair in HEK293T cells; AID 504467; 2.3% of 330,000 active; HEK293T ELG1-luciferase reporter, luminescence, 16 h; DNA damage induced by 5-fluorouridine; Potency, µM (titrated, usually from 46.1 µM), hits mostly inhibitors; note: nearly all actives have a fitted effect of over 55% in size
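Overnight (16 hr) co-exposure of 2,000 cells/well to 5-fluorouridine and compound at 37 °C preceded detection. Luciferase was quantified via ONE-Glo luminescence; loss of signal denotes inhibition.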
DT40 TDP1 CPT: growth inhibition of DT40 Tdp1-/-;hTDP1 cells with camptothecin (screen for TDP1 inhibitors). chicken DT40 Tdp1-/-;hTDP1 cells + 20 nM CPT, ATP luminescence, 48 h. Potency, µM (doses to about 46.2 µM), actives largely listed as inhibitors. 12% of 420,000 active; note: nearly all actives have a fitted effect of over 55% in size
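Chicken DT40 Tdp1-/- cells complemented with human TDP1, 400 cells/well, exposed to compounds plus 20 nM camptothecin for at least 48 h at 37 C; viability read as ATP content by CellTiter-Glo luminescence.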
Gal4-VP16 FLuc: Gal4-VP16 reporter inhibition counter-screen | Drosophila S2 Gal4-VP16 UAS-luciferase, luminescence, 20 h | Potency, µM (top dose mostly 53.6 µM), hits mostly inhibitors | 3.5% of 310,000 active;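 note: Gal4-VP16 expression switched on by copper sulfate through the metallothionein promoter; nearly all actives have a fitted effect of over 50% in size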
DT40 TDP1 no CPT: qHTS for Inhibitors of human tyrosyl-DNA phosphodiesterase 1 (TDP1): qHTS in cells in absence of CPT | DT40 Tdp1-/- hTDP1 cells, no CPT, ATP luminescence, 48 h | Potency, µM (highest dose often 46.2 µM), most hits filed as inhibitors | 15% of 420,000 active; note: nearly all actives have a fitted effect of over 55% in size
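No-CPT arm: Tdp1-/-;hTDP1 DT40 cells (400/well) plus compounds, incubated ≥48 hr at 37 °C. Readout CellTiter-Glo luminescence.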
ALOX12 inh: blocks human arachidonate 12S-lipoxygenase | P18054 | purified 12hLO, xylenol orange hydroperoxide absorbance | Potency, µM (doses to about 108 µM), hits mostly inhibitors | 1.1% of 580,000 active
Target sequence (P18054 whole entry, looked up): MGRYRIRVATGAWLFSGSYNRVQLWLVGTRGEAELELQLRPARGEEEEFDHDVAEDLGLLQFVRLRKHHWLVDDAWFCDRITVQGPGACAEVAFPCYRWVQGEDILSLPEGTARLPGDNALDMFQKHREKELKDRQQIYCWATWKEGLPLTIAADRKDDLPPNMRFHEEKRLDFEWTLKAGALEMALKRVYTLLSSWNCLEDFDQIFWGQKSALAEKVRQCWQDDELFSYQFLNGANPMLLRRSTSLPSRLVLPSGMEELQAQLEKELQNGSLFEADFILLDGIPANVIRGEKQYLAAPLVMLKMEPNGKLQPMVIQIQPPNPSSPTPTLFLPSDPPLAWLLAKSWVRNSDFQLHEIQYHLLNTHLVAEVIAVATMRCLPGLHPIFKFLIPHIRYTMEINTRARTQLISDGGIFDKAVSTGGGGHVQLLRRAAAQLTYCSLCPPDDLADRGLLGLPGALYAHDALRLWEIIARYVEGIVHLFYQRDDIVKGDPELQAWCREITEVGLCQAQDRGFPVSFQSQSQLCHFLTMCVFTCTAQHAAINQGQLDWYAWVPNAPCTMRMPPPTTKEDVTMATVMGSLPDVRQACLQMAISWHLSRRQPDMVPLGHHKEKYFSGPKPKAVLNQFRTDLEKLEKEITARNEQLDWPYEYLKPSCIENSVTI
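Purified human 12hLO (150 nM final) in 25 mM Hepes, 0.01% Triton X-100, pH 7.0 was preincubated 15 min at room temperature with compound. Then 40 uM arachidonic acid was added, 30 min. Hydroperoxide was read by Fe-XO absorbance ratio 573/405 nm.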
RORgamma inh: blocks mouse ROR gamma transcriptional activity | Drosophila S2 Gal4-RORgamma UAS-luciferase reporter, 20 h | Potency, µM (top dose mostly 53.6 µM), hits mostly inhibitors | 5.4% of 310,000 active | AID 2551; note: nearly all actives have a fitted effect of over 60% in size
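Stably transfected Drosophila Schneider cells are the test system, with ROR gamma fused to Gal4 and luciferase under UAS control; luminescence is read after 20 hr of 700 uM copper sulfate induction at ambient temperature.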
A number is an active result; . = inactive; ? = inconclusive; / = not tested or not shown; [ ] = dose if it differs, or a comment. Calls come from the whole dose curve; as a rule, active = well fitted curve in the direction sought with a large enough effect; inconclusive = small, poorly fitted or top-dose-only effect, or another doubt; inactive = no such curve, though single readings can be large; an effect the other way counts as inactive or inconclusive.

SMILES | ELG1 repair inh | DT40 TDP1 CPT | Gal4-VP16 FLuc | DT40 TDP1 no CPT | ALOX12 inh | RORgamma inh
Cc1oc2cc(OCC(=O)NCC(=O)O)ccc2c(=O)c1-c1ccc(Cl)cc1 | / | / | / | / | . | /
Cc1cc(=O)oc2c(C)c(OCC(=O)Nc3nc4ccccc4[nH]3)ccc12 | / | / | / | / | . | /
Cc1ccccc1Cn1c(NCCc2ccccc2)nc2c1c(=O)n(C)c(=O)n2C | / | / | / | / | . | /
CCOc1ccccc1-c1nnc2n1N=C(c1cc(OC)ccc1OC)CS2 | / | / | . | / | / | .
CCCCn1c(SCC(=O)N2c3ccccc3Sc3ccccc32)nc2c1c(=O)n(C)c(=O)n2C | ? | ? | . | 26µM | . | ?
COc1cccc(C2CC(=O)Nc3cc4c(cc32)CCC4)c1 (stereo not drawn) | . | 4.1µM | 13µM | 2.6µM | . | ?
CCN(CC)CCn1c2ccccc2c2nc3ccc([N+](=O)[O-])cc3cc21 | ? | 8.2µM | . | 4.61µM | . | .
Cc1cccc(-c2nc(CSc3nc(C)c(CCO)c(=O)[nH]3)c(C)o2)c1 | / | / | / | / | . | /
O=C(Nc1cccc(Oc2ccccc2)c1)C1Cc2c(-c3ccc4c(c3)OCO4)ccnc2O1 (stereo not drawn) | / | ? | / | ? | . | /
NNC(=O)CCCCCCCCCCOCCCCO | ? | . | . | 13µM | . | .
CCOC(=O)c1c(-c2cccs2)csc1NC(=O)c1ccco1 | . | . | . | . | . | .
O=C(C1=C[C@@H](c2ccccc2)C[C@@H](OCc2ccc(CO)cc2)O1)N1CCCCCCC1 | . | ? | . | ? | . | .
COc1ccc(NC(=O)c2ccc3c(=O)n4nc(Nc5cc(C)ccc5C)sc4nc3c2)cc1 | / | 6.51µM | / | 5.8µM | ? | /
Cc1ccc(NC(=S)NCC(O)c2ccccc2)c(C)c1 (stereo not drawn) | . | ? | . | . | ? | .
Cc1cc(NC(=O)CSCC(=O)N(c2ccc(F)cc2)C(C(=O)NC2CCCCC2)c2ccc(O)c(O)c2)no1 (stereo not drawn) | . | ? | . | 16.4µM | ? | .
CCCC(=O)NNC(=S)NC(C)C | / | / | / | / | . | /
COc1ccc2[nH]c3c(c2c1)CCNC3c1ccc([N+](=O)[O-])o1 (stereo not drawn) | ? | 9.2µM | ? | 6.51µM | . | .
Cc1ccc(Cl)cc1-n1c(=O)c2sc3ccccc3c2n(Cc2ccccc2)c1=O | / | 23µM | / | 5.8µM | . | /
CC1(Cc2ccc(C(F)(F)F)o2)C(=O)Nc2ccc(-c3cccc(C(F)(F)F)c3)cc21 (stereo not drawn) | / | 15µM | / | 12µM | ? | /
CCCCOC(=O)n1c(=S)oc2cc(Cl)ccc21 | ? | 8.2µM | . | 23µM | . | .
COc1ccc2nc([C@H]3CCN(CC(C)C)C3)[nH]c2c1 | / | / | / | / | . | /
Cc1ccc2oc(C(=O)NCC(c3ccco3)N(C)C)c(C)c2c1 (stereo not drawn) | ? | ? | . | 4.11µM | . | .
Cc1cc(O)ccc1N/C=C/c1onc(C)c1[N+](=O)[O-] | ? | . | . | . | . | .
CCOc1ccc(N(Cc2ccc(OC)c(OC)c2)C(=O)c2ccco2)cc1 | . | ? | . | 18.4µM | . | .
COCCNC(=O)/C(=C/c1ccccc1Cl)c1ccccc1 | . | 29µM | . | ? | . | .
SMILES | ELG1 repair inh | DT40 TDP1 CPT | Gal4-VP16 FLuc | DT40 TDP1 no CPT | ALOX12 inh | RORgamma inh
O=C(O)c1ccc(NC2(C(=O)O)CCCC2)cc1 | / | . | / | . | 14µM | /
CC(O)(c1cccnc1)c1nc(-c2ccc3ccccc3c2)cs1 (stereo not drawn) | / | 21µM | / | 23µM | . | /
COc1cncc(Nc2cnc3ccc(-c4ccc(F)cc4)nn23)c1 | / | / | / | / | . | /
COc1cc(OC)cc(C2=Cc3ccc(OC)cc3C(CC(C)=O)N2c2ccc(C#CC3(O)CCCCC3)cc2)c1 (stereo not drawn) | / | ? | / | 21µM | ? | /
C/C(=N\NC(=S)Nc1ccc(C(C)C)cc1)c1ccc2c(c1)OCO2 | . | ? | ? | 23µM | ? | 6.3µM
COc1ccc(CN2CC(Oc3ccc(F)c(C)c3)C2)cc1 | / | / | / | / | . | /
O=C(COC(=O)c1ccc(O)cc1)Nc1ccc2c(c1)OCO2 | . | ? | / | 12µM | . | /
c1nc(NCc2ccc3c(c2)OCO3)c2cc(-c3ccc4c(c3)OCCO4)ccc2n1 | . | / | / | / | ? | /
CCc1ccccc1Nc1nn2c(=O)c3ccc(C(=O)Nc4ccc(OC)cc4)cc3nc2s1 | / | 20.6µM | / | 13µM | . | /
COc1ccccc1N1C(=O)c2cccc3c(C(=O)O)ccc(c23)C1=O | . | . | . | . | . | .
CCn1cnnc1CC1CCNC1 (stereo not drawn) | / | / | / | / | . | /
COCCN(C)C[C@@H]1CN(C(=O)c2ccc(=O)n(C)c2)C[C@@H]1CO | / | / | / | / | . | /
Cn1c(CNc2nc3ccccc3n2CCN2CCCCC2)nc2ccccc21 | . | . | . | ? | . | 15.8µM
COc1ccc(CCn2c(=O)c3cccnc3n(CC(=O)Nc3ccc(C)c(F)c3)c2=O)cc1OC | / | 4.11µM | / | 20.6µM | ? | /
O=C(c1cc(F)ccc1F)N1CCC2(CC1)NC(=O)N(Cc1ccc(F)cc1)C2=O | / | / | / | / | . | /
CC(C)C[C@@H]1N[C@H](C(=O)NCC2CC2)Cc2c[nH]c3cccc1c23 | / | / | / | / | . | /
Cc1c(NC(=O)c2cc(=O)[nH]c3ccccc23)c(=O)n(-c2ccccc2)n1C | . | . | . | . | . | .
O=C(COC(=O)CCC(=O)c1ccc(F)cc1)NC1CCCCCC1 | / | / | / | / | . | /
O=C(O)c1ccc(F)c(F)c1F | / | / | / | / | . | /
O=C(CSc1c2c(nc3cc(Cl)ccc13)CCCC2)N1CCN(c2ccccc2F)CC1 | / | 10µM | / | 6.5µM | . | /
CNc1ncnc2c1ncn2[C@H]1C[C@H](O)[C@@H](CO)O1 | / | ? | / | 7.3µM | . | /
COc1ccc(NC(=O)CSc2nnc3scc(-c4ccc(Cl)cc4)n23)cc1 | / | . | / | . | . | /
CN(C)c1ccc(CC(=O)c2nc3ccccc3s2)cc1 | ? | 16µM | . | ? | ? | .[10 µM]
CN(CC(=O)Nc1cccc(C(F)(F)F)c1)S(=O)(=O)c1ccc2[nH]c3c(c2c1)CCCC3 | / | ? | / | ? | . | /
COc1ccccc1C(=O)Nc1ccccc1N1CCCCC1 | ? | ? | . | 18.4µM | . | .
Cc1cc2ccccc2n1CCNC(=O)C(C)Oc1ccccc1 (stereo not drawn) | ? | 23µM | ? | . | . | 7.1µM
Cc1ccc(C)c(N2CCN(C(=O)C3CCN(S(=O)(=O)c4c(C)noc4C)CC3)CC2)c1 | 12µM | 10µM | ? | 8.2µM | . | ?
C=CCNC(=S)N1CCC2CC1c1c(Cl)cccc12 (stereo not drawn) | / | ? | / | 26µM | . | /
O=C(N[C@@H]1COCC[C@H]1OCc1ccccn1)c1cnc(C2CC2)nc1 | / | / | / | / | . | /
